The list is not random: actives were taken first. Their share in the collection is about 6.2%.
HT1080NT lethal = qHTS for induction of synthetic lethality in tumor cells producing 2HG: qHTS for the HT-1080-NT fibrosarcoma cell line; HT-1080-NT fibrosarcoma viability, CellTiter-Glo ATP luminescence, 48 h; Potency, µM (top dose mostly 46.1 µM), inactives show at the highest dose activity, negative = less viability, hits mostly cytotoxic; 360,000 tested, 1.6% active; AID 686970, 2013;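 also: NT is the 2HG producing partner of a matched IDH1 knockdown line; 0% = DMSO-treated cells and -100% = media-only wells without cells; nearly all actives have a fitted effect of over 55% in size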
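750 cells/well, RPMI + 5% FBS; 2 h settle, compound pin-transfer, 48 h at 37 degrees C. CellTiter-Glo 10 min RT, luminescence. Normalized to DMSO and media-only wells.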
ATXN2 expr inh = Primary qHTS for Inhibitors of ATXN expression; 360,000 tested, 0.72% active; HEK-293 ATXN2-luciferase reporter, luminescence, 24 h; Potency, µM (doses to about 57 µM), for inactives: top-dose activity change, negative = inhibition, most hits filed as inhibitors; also: % is scaled to controls: 0 for no effect and ±100 for the full control effect; nearly all actives have a fitted effect of over 55% in size
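qHTS (up to 57 uM final) was run with 24 h compound exposure of reporter cells at 37 °C. Each well was multiplexed: SteadyGlo luminescence measured ATXN2-luciferase expression after a fluorogenic Gly-Phe-AFC viability readout (25 uM final).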
HT1080 IDH1KD tx = qHTS for induction of synthetic lethality in tumor cells producing 2HG: qHTS for the HT-1080-IDH1KD cell line | 360,000 tested, 2% active | HT-1080 IDH1 knockdown viability, ATP luminescence, 48 h | AID 686971, 2013 | Potency, µM (series often up to 46.1 µM), inactives show at the highest dose activity, negative = toxicity, most hits filed as cytotoxic;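 also: 0% = DMSO wells and -100% = cell-free medium wells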
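% activity derives from luminescence (CellTiter-Glo), normalised to DMSO and no-cell wells. HT-1080-IDH1KD cells, 750/well, had 48 h compound exposure at 37 °C.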
KB-3-1 cytotox = qHTS assay for MDR1-selective chemotherapeutics: Primary screen using the parental adenocarcinoma cell KB-3-1; KB-3-1 viability, CellTiter-Glo ATP luminescence, 72 h; Potency, µM (series often up to 46.1 µM), hits mostly cytotoxic; 400,000 tested, 1.4% active; AID 1347075, 2019; also: % is scaled to controls: 0 for no effect and ±100 for the full control effect; nearly all actives have a fitted effect of over 60% in size
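Cells are dispensed, compounds pinned in, plates held at 37 °C for 72 h, then CellTiter-Glo is added and luminescence read after 10 minutes. Cell line: parental KB-3-1 in phenol-red-free DMEM, 10% FBS.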
S2 tox = Viability Counterscreen for Primary qHTS for Inhibitors of ATXN expression. Potency, µM (titrated, usually from 56.7 µM), usual class: cytotoxic. S2 cells (HEK-293 line with an ATXN2-luciferase reporter) viability, CellTiter-Fluor protease fluorescence, 24 h. 400,000 tested, 0.49% active; also: nearly all actives have a fitted effect of over 40% in size
KB-V1 cytotox = qHTS assay for MDR1-selective chemotherapeutics: Primary screen using the drug-selected MDR subline cells KB-V1. Potency, µM (titrated, usually from 46.1 µM), actives largely listed as cytotoxic. 400,000 tested, 3.4% active. KB-V1 MDR cells viability, CellTiter-Glo, 72 h; also: % is scaled to controls: 0 for no effect and ±100 for the full control effect; nearly all actives have a fitted effect of over 60% in size
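Drug-selected KB-V1 cells, grown in DMEM lacking phenol red with 10% FBS, receive compound titrations; after three days at 37 degrees C, surviving cell ATP is quantified by CellTiter-Glo luminescence and responses normalized and curve-fitted.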
The depositor's hits bear a star; i = inactive; ? = inconclusive; / = no result given; [ ] = remark or other dose. Calls follow the shape of the dose curve; as a rule, active = well fitted curve in the direction sought with a large enough effect; inconclusive = small, poorly fitted or top-dose-only effect, or another doubt; inactive = no such curve, though single readings can be large; an effect the other way counts as inactive or inconclusive. Potency is read from the fitted curve at half-maximal effect.

SMILES | HT1080NT lethal | ATXN2 expr inh | HT1080 IDH1KD tx | KB-3-1 cytotox | S2 tox | KB-V1 cytotox
CC(C)(C)c1cc(C(=O)NNC(=O)Nc2ccccc2)n(Cc2ccccc2)n1 | -12% | / | 1% | i | ? | i
CCC(=O)N1c2ccccc2CC1C(=O)NCc1ccccc1Cl (centres undefined) | / | 3% | / | i | i | i
C(=N\Nc1nc2ccccc2[nH]1)/c1ccccn1 | ? | / | 18µM* | i | ? | i
COCCNC(=S)N/N=C(\C)CCc1ccc2c(c1)OCO2 | -4% | 2% | 15% | i | i | i
CCN(CC)c1ccc(Nc2cc3n(c(=O)n2)CCc2cc(OC)c(OC)cc2-3)cc1 | 26µM* | -1% | ? | i | i | i
NCCN1CCN(CC(=O)N2c3ccccc3C(=O)Nc3cccnc32)CC1 | / | 10% | / | i | i | i
CN(CC(=O)Nc1cccc(F)c1)C(=O)c1cn(-c2ccccc2)nc1-c1ccc(Cl)cc1 | 21µM* | / | ? | i | ? | i
CC(=O)Nc1ccc(-c2ccnc3c2CC(C)(C(=O)Nc2ccccc2)O3)cc1 (centres undefined) | ? | -20% | ? | i | i | ?
COc1ccc(C(=O)N2CCN(C(=O)COc3ccccc3)CC2)cc1OC | / | -3% | / | i | i | i
Cc1ccccc1C(=O)Nc1sc(C)c(C)c1C(=O)c1ccccc1 | 13% | -3% | 5% | i | i | 7.3µM*
CC(C)COc1ccc(CSCCNC(=S)Nc2ccccc2)cc1 | ? | -20% | ? | i | i | 26µM*
COc1cccc(C(c2c(NC(=O)c3ccccc3)sc(C)c2C)N2CCN(C)CC2)c1 (centres undefined) | -5% | -19% | 3% | ? | ? | 21µM*
CCc1nc2ccc(C(=O)N(C)CCCN(C)C)cn2c1N(C)Cc1cc2ccccc2s1 | 18µM* | ? | 16µM* | i | ? | i
N#C/C(=C\c1ccc(Cl)cc1)c1nc2ncccc2[nH]1 | ? | 18% | -10%[9.24 µM] | i | i | 18µM*
O=C(CNC(=O)C1COc2ccccc2O1)N/N=C\c1ccccc1Cl (centres undefined) | 4% | -8% | 13% | i | i | i
Cc1cnc(-n2ncc(C(=O)NCC3COCCO3)c2C2CC2)nc1-c1cccs1 (centres undefined) | / | / | / | / | i | /
CC1=NN(c2cccc(C(=O)O)c2)C(=O)/C1=C\C=C\c1ccco1 | 4% | 7% | 0% | i | ? | i
CCN1CCN(CCCNC(=O)c2ccc(/C=C3/Sc4ccccc4N(Cc4ccccc4F)C3=O)cc2)CC1 | 18µM* | ? | 15µM* | ? | i | i
CCOc1ccccc1N1CCN(Cc2ccc(OC)c(OC)c2)CC1 | -11% | -7% | -13% | i | i | 16µM*
CCN(CC)CCn1c2ccccc2c2cnc(N)c(C#N)c21 | -13% | 14µM* | ? | 23µM* | i | ?
CCC(=O)N1c2ccccc2CC1C(=O)NCc1ccc(OC(C)C)cc1 (centres undefined) | / | -7% | / | i | i | i
CC(=O)CC1N(S(=O)(=O)c2ccc(C)cc2)c2ccccc2N1S(=O)(=O)c1ccc(C)cc1 | 11% | / | 7% | i | / | ?
COc1cccc(CNC(=O)COC(=O)c2ccc(-c3ccc(O)cc3)cc2)c1 | ? | / | 21µM* | i | ? | ?
Cc1oc(C(C)(C)C)cc1C(=O)Nc1ccc2c(c1)OCO2 | -18% | 14% | -17% | i | i | i
CCN(CC)S(=O)(=O)c1cccc(NC(=O)CC2CCCC2)c1 | 3% | -20% | -3% | i | i | i
SMILES | HT1080NT lethal | ATXN2 expr inh | HT1080 IDH1KD tx | KB-3-1 cytotox | S2 tox | KB-V1 cytotox
CC(C)(C)SCCNC(=O)CN(c1ccc(F)c(Cl)c1)S(C)(=O)=O | -1% | 0% | -11% | i | i | 18µM*
CC(=O)c1c(C)oc2ccc(N(C(=O)Oc3ccccc3)S(=O)(=O)c3ccc(Br)cc3)cc12 | / | -4% | / | i | i | i
CC(C)(C)NC(=O)CCN(/N=C/c1ccc([N+](=O)[O-])o1)C1=NS(=O)(=O)c2ccccc21 | ? | ? | ? | 18µM* | ? | i
O=C(Nc1ccncc1)c1cc(-c2cccc(Br)c2)nc2ccccc12 | ? | ? | ? | 21µM* | ? | ?
Cc1ccc(P(C)(=O)c2ccc(C)cc2)cc1 | 9% | 12% | 19% | i | i | i
COC(=O)NCC(c1ccco1)N1CCN(c2ccc(OC)cc2)CC1 (centres undefined) | 3% | 1% | 4% | i | i | i
COc1ccc(OC)c(S(=O)(=O)N2CCN(Cc3nc4ccc(C)cc4o3)CC2)c1 | / | -7% | / | i | i | i
O=C(Nc1ccc(S(=O)(=O)N2CCCCC2)cc1)C1CCCN(C(=O)c2ccc(Cl)cc2)C1 (centres undefined) | -8% | -20% | -10% | 9.2µM* | i | i
O=C1CCC[C@@H]2C[C@@]3(C[C@@H]4CCN1[C@H]24)Nc1cc(Cl)ccc1NC3=NC1CCCCC1 | 1% | 10% | 0% | i | i | i
Cc1[nH]n(-c2nc(-c3ccc(Cl)cc3)cs2)c(=O)c1N=Nc1ccc(O)cc1 | ? | ? | -24% | ? | / | 15µM*
C=CCN(CC=C)S(=O)(=O)c1ccc(NC(=S)NC(=O)c2ccco2)cc1 | -14% | -10% | 0%[9.24 µM] | ? | i | 13µM*
COc1ccc(C(C(=O)NC(C)(C)C)N(C(=O)CCC(=O)Nc2cc(C)on2)c2cc(C)cc(C)c2)cc1 (centres undefined) | -19% | -26% | -6% | i | i | 15µM*
O=C(CSc1nc2ncccc2o1)Nc1cccc(C(F)(F)F)c1 | / | 15% | / | i | i | i
O=S(=O)(NCC(c1ccco1)N1CCN(c2ccccc2)CC1)c1cc(F)ccc1F (centres undefined) | / | / | / | i | / | i
Cc1cc(C)c(C)c(S(=O)(=O)NCC(=O)NCc2ccco2)c1C | 13% | 4% | 19% | i | i | 18µM*
CN(C)CCCN(C(=O)/C=C/c1cccs1)c1nc2ccc(F)cc2s1 | 9.2µM* | ? | ? | 21µM* | / | 18µM*
CCOc1ccc2[nH]c(=O)c(CN(CCc3ccccc3)C(=O)N3CCOCC3)cc2c1 | 8% | -6% | -1% | i | i | 15µM*

From PubChem
